Bioassay records deposited in PubChem by National Center for Advancing Translational Sciences (NCATS).
Pf growth 96h = P. falciparum growth inhibition at 96 hours; P. falciparum luciferase reporter growth, 96 h; Potency, µM (top dose mostly 28.7 µM), inactives show at the highest dose activity change, negative = inhibition, usual class: inhibitors; 320,000 compounds, 6.9% hits; AID 504834; note: potency is the fitted concentration of half-maximal effect; % is set by controls: 0 for no effect and ±100 for the full control effect
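Erythrocytes infected with luciferase-expressing P. falciparum were dispensed at 2% hematocrit and 0.05% parasitemia (final), then incubated with compounds 96 hours at 37 C in 5% CO2. Luminescence after detection reagent addition reported growth.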
HCV inh = inhibitors of hepatitis C virus infection; 340,000 compounds, 3.4% hits; Huh7.5.1 HCVcc-Cre infection, luciferase reporter, 44 h; Potency, µM (doses to about 41.8 µM), for inactives: at the highest dose activity change, negative = inhibition, usual class: inhibitors; note: potency is the fitted concentration of half-maximal effect; % is set by controls: 0 for no effect and ±100 for the full control effect
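Cells seeded at 1,000/well and cultured 4 h, then compounds added followed by HCVcc-Cre virus (~0.5 moi). After 44 h further culture, luciferase substrate was added, plates held 15 min at room temperature, and luminescence read for 15 sec.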
Pf growth 48h = inhibits P. falciparum growth in the first generation, 48 h; Potency, µM (top dose mostly 28.7 µM), inactives show at the top dose activity change, negative = inhibition, hits mostly inhibitors; P. falciparum luciferase growth in erythrocytes, 48 h; 310,000 compounds, 5.9% hits; AID 504832; note: potency is the fitted concentration of half-maximal effect; % is set by controls: 0 for no effect and ±100 for the full control effect
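Parasite viability was followed by luminescence of a genomically integrated firefly luciferase. Cultures held 0.1% parasitemia at 2% hematocrit (final), incubated under 5% CO2 at 37 C.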
Shiga toxin inh = Shiga toxin inhibition. Vero cells, Shiga toxin protein synthesis inhibition reporter. inhibition, % at 38.7 µM. 290,000 compounds, 9.2% hits. AID 2315; in the data active = inhibition mostly above about 28%, no sharp cut-off; inactive = mostly below about 43%; note: 0% is about no effect
HCMV antiviral = inhibitors of human cytomegalovirus; HFF cells, HCMV-luciferase reporter, 72 h; stronger effect = lower value; activity change, negative = inhibition, % at 57.5 µM; 410,000 compounds, 4.5% hits; AID 1259415; in the data active = activity change below about -60%; inconclusive = no clear call, values can overlap the other calls; inactive = above about -39%; note: % is set by controls: 0 for no effect and ±100 for the full control effect
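Steps: HFFs plated, 16 h 37C; compounds added; HCMV-luciferase added to MOI 1 PFU/cell; 72 h 37C; OneGlo reagent, 5 min room temperature; luminescence read, normalized to controls.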
CHX counter = affects cycloheximide protein synthesis inhibition readout, counter-screen. AID 2314. max response, %. cell reporter, cycloheximide protein synthesis inhibition counterscreen. 300,000 compounds, 12% hits; in the data active = max response mostly above about 13%, no sharp cut-off; inactive = mostly below about 14%; note: read at 38.3 µM for the half of the compounds with a filed dose; 0% is about no effect
An asterisk follows results filed as active; ! = not active in a repeat. Shown are actives, neighbours in structure and some others; about 21% of the full set was active somewhere. Unless noted, calls come from the whole dose curve; as a rule, active = well fitted inhibition curve with a large enough effect; inconclusive = small, poorly fitted or top-dose-only effect, or another doubt; inactive = no such curve, though single readings can be large or run the other way.

`Cc1ccc(OC2CCN(C(=O)C3CCC(=O)N(C4CC4)C3)CC2)cc1` (stereo unspecified) gave Pf growth 96h 31%, Pf growth 48h -6%, Shiga toxin inh 11, HCMV antiviral -15 and CHX counter 7.
For COc1cc(C2NC(=S)NC(O)(C(F)(F)F)C2C(=O)c2cccs2)cc(OC)c1O (stereo unspecified) the results were Pf growth 96h 48%, HCV inh 5%, Pf growth 48h 58%, Shiga toxin inh 11*, HCMV antiviral inconclusive and CHX counter 40*.
`CC(NCc1cccc(OCc2ccccc2)c1)C(O)c1ccccc1` (stereo unspecified) gave Pf growth 96h inconclusive, HCV inh inconclusive, Pf growth 48h inconclusive, Shiga toxin inh -10, HCMV antiviral inconclusive and CHX counter -2.
For CC1CCN(C(=O)Nc2ccc3nsnc3c2)CC1 the results were Pf growth 96h 131%, HCV inh -29%, Pf growth 48h 31%, Shiga toxin inh 107*, HCMV antiviral 41 and CHX counter 20*.
CSc1ncccc1C(=O)OCC(=O)Nc1ccc(C)c(S(=O)(=O)N2CCOCC2)c1 was read as HCV inh inconclusive and HCMV antiviral -9.
For O=C(NC1CCCC1)C(c1cccs1)N(C(=O)c1ccco1)c1ccc2c(c1)OCCO2 (stereo unspecified) the results were Pf growth 96h 15%, HCV inh inconclusive, Pf growth 48h inconclusive, Shiga toxin inh 52*, HCMV antiviral -62* and CHX counter 15*.
Screening S=C(NCCc1ccccc1)NCCN1CCOCC1 returned Pf growth 96h -8%, HCV inh 24%, Pf growth 48h 47%, Shiga toxin inh 16, HCMV antiviral 39 and CHX counter 6.9*.
Screening CCn1c(=S)[nH]c2c(c1=O)C(C)(C)Cc1ccccc1-2 returned Pf growth 96h 27%, HCV inh 12%, Pf growth 48h 47%, Shiga toxin inh -4, HCMV antiviral inconclusive and CHX counter -6.
Screening O=C(/C=C/c1ccc(F)cc1)N1CCN(S(=O)(=O)/C=C/c2ccccc2)CC1 returned Pf growth 96h -21%, HCV inh -1%, Pf growth 48h -17%, Shiga toxin inh 7, HCMV antiviral inconclusive and CHX counter 1.
Screening Cc1ccc(-n2nnnc2CNC(=O)C(C)(C)C)cc1C returned HCMV antiviral 8.
Screening COc1ccc(CCN(Cc2cc3ccc(C)cc3[nH]c2=O)C(C)=O)cc1OC returned Pf growth 96h -2%, HCV inh -6%, Pf growth 48h 2.3µM*, Shiga toxin inh -5, HCMV antiviral 1 and CHX counter -3.
Screening CCOc1cc(C(=O)N2CCOCC2)ccc1OCc1ccccc1 returned Pf growth 96h -22%, HCV inh 0%, Pf growth 48h -4%, Shiga toxin inh -41, HCMV antiviral 13 and CHX counter 12.
Screening COc1ccc(NC(=O)CSc2ccccc2)cn1 returned Pf growth 96h 65%, HCV inh -6%, Pf growth 48h 40%, Shiga toxin inh 49*, HCMV antiviral -103* and CHX counter 27*.
CC(C)(C)C(=O)NC(=S)Nc1ccc(C(F)(F)F)cc1 was read as Pf growth 96h -4%, HCV inh -4%, Pf growth 48h 14%, Shiga toxin inh 61*, HCMV antiviral 7 and CHX counter 43*.
Screening CN1CCN(C(=O)C2CCC(CNS(=O)(=O)c3cccc4cccnc34)CC2)CC1 (stereo unspecified) returned Pf growth 96h inconclusive, HCV inh -5%, Shiga toxin inh -11, HCMV antiviral 20 and CHX counter -6.
For O=C(Nc1cccnc1)c1ccc(N2CCCC2)c([N+](=O)[O-])c1 the results were Pf growth 96h -18%, HCV inh 11µM*, Pf growth 48h -7%, Shiga toxin inh 48, HCMV antiviral 4 and CHX counter 29*.
`CCNC(=O)c1c(NC(=O)COc2ccc(F)cc2)sc2c1CCCC2` gave HCMV antiviral -1.
`CCc1ccc(CN2C(=O)c3ccccc3C2C(=O)NCCc2ccc(OC)c(OC)c2)cc1` (stereo unspecified) gave HCMV antiviral -31.
COc1cc2c(cc1OC)C(C)N(C(=O)Nc1ccccc1)CC2 (stereo unspecified) was read as Pf growth 96h -4%, HCV inh inconclusive, Pf growth 48h inconclusive, Shiga toxin inh -6, HCMV antiviral 3 and CHX counter -9.
Cc1[nH]nc(-c2ccc(OCc3cnn(-c4ccccc4)c3)cc2O)c1Oc1ccc(F)cc1 was read as Pf growth 96h 9.3µM*, HCV inh inconclusive, Pf growth 48h inconclusive, Shiga toxin inh -6, HCMV antiviral -76* and CHX counter -2.
`N=c1nc2n(cc1F)C1OC(CO)C(O)C1O2` (stereo unspecified) gave HCV inh inconclusive and HCMV antiviral -99*.
`Cc1ccc(CNC(=O)CCCc2c[nH]c3ccccc23)cc1` gave Pf growth 96h 0%, HCV inh -13%, Pf growth 48h -2%, Shiga toxin inh 7, HCMV antiviral -14 and CHX counter 11.
Screening Cc1cc(-c2ccc(C(C)C)c(S(=O)(=O)NCCN3CCC(C)CC3)c2)on1 returned Pf growth 96h 32%, HCV inh 4%, Pf growth 48h inconclusive, Shiga toxin inh -2, HCMV antiviral -24 and CHX counter -9.
Screening CCc1nc(Oc2cccc(F)c2)c2oc3ccccc3c2n1 returned HCMV antiviral 9.
O=c1c2c(nc3cc(-c4ccccc4Cl)[nH]n13)CCS2 was read as Pf growth 96h -28%, HCV inh 6%, Pf growth 48h -56%, Shiga toxin inh 78*, HCMV antiviral 11 and CHX counter 38*.
O=C(CCCc1ccccc1)NCCN1CCOCC1 was read as Pf growth 96h 23%, HCV inh 20%, Pf growth 48h 21%, Shiga toxin inh -1, HCMV antiviral -100* and CHX counter -3.
For CCCCOC(=O)C(C)Oc1ccc(=O)n(-c2ccccc2)n1 (stereo unspecified) the results were Pf growth 96h inconclusive, HCV inh 0%, Shiga toxin inh 15, HCMV antiviral -1 and CHX counter -3.
Screening CCN1C(=O)c2ccc(C(=O)NCc3ccc4c(c3)OCO4)cc2C1=O returned Pf growth 96h -15%, HCV inh 15%, Pf growth 48h 22%, Shiga toxin inh 13, HCMV antiviral 29 and CHX counter -1.
Screening N/C(Cc1ccc([N+](=O)[O-])cc1)=N\OC(=O)c1ccc2ccccc2c1 returned Pf growth 96h -15%, HCV inh inconclusive, Shiga toxin inh 131*, HCMV antiviral 13 and CHX counter 45*.
